# According to PubChem BioAssay (EPA / NIEHS):
# Where “and” joins values, the source holds several entries; their conditions need not be identical. Equal values may be shown once. Where a structure was tested more than once in an assay, its records may differ in their call. Calls of active or inactive are those of the source. Rule for the calls: active = hit-call score of the fitted dose curve at least 0.9, where 1 is the maximum; inactive = score below 0.9.
# Assays:
# [1] = BSK_MyoF_SRB: Viability Assessment in the BioMAP Diversity Plus: MyoF Assay (AID 2284267); details: primary human lung fibroblasts;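 note: total protein by SRB absorbance in parallel cultures as cytotoxicity measure; cells assessed 24 h after compound addition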
# Outline: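 Lung fibroblast cultures, 24 h post-dose; fix 10% TCA, stain 0.1% SRB, read 560 nm. Signal = total protein as cytotoxicity measure; fitted relative to DMSO negative control.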
# [2] = read-out: Matrix Metallopeptidase 1 (MMP1), MMP1 (gene 4312); test: BSK_MyoF_MMP1: BioMAP Diversity Plus: MyoF Assay for Matrix Metallopeptidase 1 (MMP1) Biomarker Activity (AID 2284268); details: primary human lung fibroblasts
# Outline: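 Human lung fibroblasts (MyoF system) exposed to chemical for 24 h in 96-well format; MMP1 biomarker quantified by ELISA, with activity fitted in the positive direction relative to DMSO baseline.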
# [3] = read-out: TIMP metallopeptidase inhibitor 1 (TIMP1), TIMP1 (gene 7076); test: BSK_MyoF_TIMP1: BioMAP Diversity Plus: MyoF Assay for TIMP metallopeptidase inhibitor 1 (TIMP1) Biomarker Activity (AID 2284269); details: primary human lung fibroblasts
# Outline: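 TIMP-1 levels were determined by ELISA in human lung fibroblasts treated for 24 h. DMSO served as negative control and baseline for upward curve fitting.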
# [4] = read-out: KRT18 (gene 3875); test: BSK_BF4T_Keratin818: BioMAP Diversity Plus: BF4T Assay for Keratin 818 Biomarker Activity (AID 2284266); details: primary human bronchial epithelial cells with fibroblasts
# Outline: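 Keratin 8/18 levels quantified by ELISA after 24 h chemical treatment of bronchial epithelial cell/dermal fibroblast co-cultures, fitted in positive direction relative to DMSO. Parallel SRB staining tracks overt cytotoxicity.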
# [5] = read-out: Matrix Metallopeptidase 3 (MMP3), MMP3 (gene 4314); test: BSK_BF4T_MMP3: BioMAP Diversity Plus: BF4T Assay for Matrix Metallopeptidase 3 (MMP3) Biomarker Activity (AID 2284271); details: primary human bronchial epithelial cells with fibroblasts
# Outline: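 MMP-3 level read by ELISA after 24 h chemical exposure of bronchial epithelial cell/dermal fibroblast co-cultures, fitted upward relative to DMSO. Parallel cultures stained with 0.1% SRB after TCA fixation gauge overt cytotoxicity.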
# [6] = read-out: Tissue plasminogen activator (tPA), PLAT (gene 5327); test: BSK_BF4T_tPA: BioMAP Diversity Plus: BF4T Assay for Tissue plasminogen activator (tPA) Biomarker Activity (AID 2284272); details: primary human bronchial epithelial cells with fibroblasts
# Outline: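 tPA level quantified by ELISA at 24 h post-treatment in bronchial epithelial/dermal fibroblast co-cultures, gain of signal scored against DMSO baseline. Parallel cultures stained with 0.1% SRB (560 nm) to flag overt cytotoxicity.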
# [7] = read-out: Plasminogen Activator Inhibitor-1 (PAI1), SERPINE1 (gene 5054); test: BSK_BF4T_PAI1: BioMAP Diversity Plus: BF4T Assay for Plasminogen Activator Inhibitor-1 (PAI1) Biomarker Activity (AID 2284273); details: primary human bronchial epithelial cells with fibroblasts
# Outline: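 PAI-1 levels quantified by ELISA 24 h post-dosing in bronchial epithelial cell plus dermal fibroblast cultures. Signal gain referenced to DMSO baseline. Sulforhodamine B total-protein staining of parallel wells checked cytotoxicity.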
# [8] = read-out: urokinase Plasminogen Activator (uPA), PLAU (gene 5328); test: BSK_BF4T_uPA: BioMAP Diversity Plus: BF4T Assay for urokinase Plasminogen Activator (uPA) Biomarker Activity (AID 2284275); details: primary human bronchial epithelial cells with fibroblasts
# Outline: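 uPA levels measured by ELISA at 24 hours in BF4T cultures (bronchial epithelial cells plus dermal fibroblasts) and compared with DMSO; cytotoxicity tracked in parallel cultures by sulforhodamine B staining.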
# [9] = read-out: Interleukin-8 (IL8), CXCL8 (gene 3576); test: BSK_IMphg_IL8: BioMAP Diversity Plus: IMphg Assay for Interleukin-8 (IL8) Biomarker Activity (AID 2284277); details: primary human endothelial cells with macrophages
# Outline: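 IL-8 levels were measured by ELISA 24 h after dosing in primary human venular endothelial cell–macrophage cultures, referenced to DMSO; parallel SRB staining monitored overt cytotoxicity.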
# [10] = read-out: Intercellular Adhesion Molecule 1 (ICAM1), ICAM1 (gene 3383); test: BSK_BE3C_ICAM1: BioMAP Diversity Plus: BE3C Assay for Intercellular Adhesion Molecule 1 (ICAM1) Biomarker Activity (AID 2284278); details: primary human bronchial epithelial cells;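 note: cell-surface ICAM-1 protein level quantified by ELISA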
# Outline: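 ELISA read-out of ICAM-1 on human lung bronchial epithelial primary cells, 24 h post-dosing; positive-direction curve fit, DMSO = baseline. SRB total-protein staining of parallel cultures flagged overt cytotoxicity.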
# [11] = read-out: Interferon-inducible T-cell alpha chemoattractant (ITAC), CXCL11 (gene 6373); test: BSK_BE3C_ITAC: BioMAP Diversity Plus: BE3C Assay for Interferon-inducible T-cell alpha chemoattractant (ITAC) Biomarker Activity (AID 2284279); details: primary human bronchial epithelial cells
# Outline: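 The assay measures I-TAC levels by ELISA in human primary bronchial epithelial cell cultures 24 hours after chemical treatment. Values reflect signal increase over the DMSO baseline.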
# [12] = read-out: Interleukin-8 (IL8), CXCL8 (gene 3576); test: BSK_BE3C_IL8: BioMAP Diversity Plus: BE3C Assay for Interleukin-8 (IL8) Biomarker Activity (AID 2284280); details: primary human bronchial epithelial cells
# Outline: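 Measured at 24 h after treatment, IL-8 from human primary bronchial epithelial cells is determined by ELISA, and the response is modelled as increasing relative to DMSO negative control.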
# [13] = read-out: Epidermal growth factor receptor (EGFR), EGFR (gene 1956); test: BSK_BE3C_EGFR: BioMAP Diversity Plus: BE3C Assay for Epidermal growth factor receptor (EGFR) Biomarker Activity (AID 2284281); details: primary human bronchial epithelial cells
# Outline: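 Measured 24 h after dosing in primary human bronchial epithelial cultures, EGFR was read by ELISA; gain of signal over DMSO control defined activity.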
# [14] = read-out: KRT18 (gene 3875); test: BSK_BE3C_Keratin818: BioMAP Diversity Plus: BE3C Assay for Keratin 818 Biomarker Activity (AID 2284282); details: primary human bronchial epithelial cells
# Outline: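 ELISA read-out of Keratin 8/18 in BE3C human bronchial epithelial cultures, 24 h post-dosing; positive-direction fit vs DMSO baseline.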
# [15] = read-out: Plasminogen activator inhibitor-1 (PAI1), SERPINE1 (gene 5054); test: BSK_CASM3C_PAI1: BioMAP Diversity Plus: CASM3C Assay for Plasminogen activator inhibitor-1 (PAI1) Biomarker Activity (AID 2284284); details: primary human coronary artery smooth muscle cells
# [16] = read-out: Vascular cell adhesion molecule 1 (VCAM1), VCAM1 (gene 7412); test: BSK_IMphg_VCAM1: BioMAP Diversity Plus: IMphg Assay for Vascular cell adhesion molecule 1 (VCAM1) Biomarker Activity (AID 2284286); details: primary human endothelial cells with macrophages
# Outline: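 ELISA read-out of VCAM-1 on venular endothelial cell/macrophage co-cultures at 24 h post-treatment, with DMSO as baseline and positive-direction fitting. Parallel sulforhodamine B total-protein staining (560 nm) served as the overt cytotoxicity measure.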
# [17] = read-out: TIMP metallopeptidase inhibitor 2 (TIMP2), TIMP2 (gene 7077); test: BSK_hDFCGF_TIMP2: BioMAP Diversity Plus: hDFCGF Assay for TIMP metallopeptidase inhibitor 2 (TIMP2) Biomarker Activity (AID 2284289); details: primary human foreskin fibroblasts
# Outline: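 Primary human foreskin fibroblasts in the hDFCGF system, dosed for 24 h; TIMP-2 level measured by ELISA, fitted in the positive direction against DMSO; cytotoxicity checked in parallel by sulforhodamine B total protein staining.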
# [18] = read-out: Interleukin-1 alpha (IL1a), IL1A (gene 3552); test: BSK_IMphg_IL1a: BioMAP Diversity Plus: IMphg Assay for Interleukin-1 alpha (IL1a) Biomarker Activity (AID 2284290); details: primary human endothelial cells with macrophages
# Outline: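 IL-1α is quantified by ELISA at 24 h in the endothelial/macrophage IMphg co-culture, with gain of signal fitted relative to DMSO. Parallel SRB total-protein staining flags overt toxicity.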
# [19] = read-out: Macrophage colony-stimulating factor (MCSF), CSF1 (gene 1435); test: BSK_IMphg_MCSF: BioMAP Diversity Plus: IMphg Assay for Macrophage colony-stimulating factor (MCSF) Biomarker Activity (AID 2284293); details: primary human endothelial cells with macrophages
# Outline: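 M-CSF was measured by ELISA in human venular endothelial cell/macrophage co-cultures dosed for 24 hours. Sulforhodamine B staining of parallel cultures assessed cytotoxicity; data fitted against DMSO baseline.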
# [20] = read-out: Interleukin-10 (IL10), IL10 (gene 3586); test: BSK_IMphg_IL10: BioMAP Diversity Plus: IMphg Assay for Interleukin-10 (IL10) Biomarker Activity (AID 2284294); details: primary human endothelial cells with macrophages
# Outline: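 IL-10 read by ELISA after 24 h chemical exposure of primary human venular endothelial cell/macrophage cocultures, with DMSO as baseline. Parallel SRB staining (560 nm) gauged overt cytotoxicity.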
smiles,measurement,setting,value
Nc1ccc([N+](=O)[O-])cc1Cl,outcome,[1],inactive
same,outcome,[2],inactive
same,outcome,[3],inactive
OCC(F)(F)OC(F)(F)C(F)(F)OC(F)(F)CO,outcome,[4],inactive
same,outcome,[1],inactive
same,outcome,[2],inactive
same,outcome,[3],inactive
same,outcome,[5],inactive
same,outcome,[6],inactive
same,outcome,[7],inactive
same,outcome,[8],inactive
same,outcome,[9],inactive
same,outcome,[10],inactive
same,outcome,[11],inactive
same,outcome,[12],inactive
same,outcome,[13],inactive
same,outcome,[14],inactive
same,outcome,[15],inactive
same,outcome,[16],inactive
same,outcome,[17],inactive
same,AC50,[18],0.334 µM (active)
same,outcome,[18],inactive
same,outcome,[19],inactive
same,outcome,[20],inactive
O=C(O)C(F)(OC(F)(F)C(F)(F)C(F)(F)F)C(F)(F)F (stereo not drawn),outcome,[4],inactive
same,outcome,[1],inactive
same,outcome,[2],inactive
same,outcome,[3],inactive
same,outcome,[5],inactive
same,outcome,[6],inactive
same,outcome,[7],inactive
same,outcome,[8],inactive
same,AC50,[9],5.95 µM (active)
same,outcome,[9],inactive
same,outcome,[10],inactive
same,outcome,[11],inactive
same,outcome,[12],inactive
same,outcome,[13],inactive
same,outcome,[14],inactive
same,outcome,[15],inactive
same,outcome,[16],inactive
same,outcome,[17],inactive
same,AC50,[18],0.22 µM (active)
same,outcome,[18],inactive
same,AC50,[19],0.22 µM (active)
same,outcome,[19],inactive
same,AC50,[20],673 nM (active) and 652 nM (active)
same,outcome,[20],inactive
O=C(O)C(F)(F)OC(F)(F)C(F)(F)OC(F)(F)C(=O)O,outcome,[4],inactive
same,outcome,[1],inactive
same,outcome,[2],inactive
same,outcome,[3],inactive
same,outcome,[5],inactive
same,outcome,[6],inactive
same,outcome,[7],inactive
same,outcome,[8],inactive
same,outcome,[9],inactive
same,outcome,[10],inactive
same,outcome,[11],inactive
same,outcome,[12],inactive
same,outcome,[13],inactive
same,outcome,[14],inactive
same,outcome,[15],inactive
same,outcome,[16],inactive
same,outcome,[17],inactive
same,outcome,[18],inactive
same,outcome,[19],inactive
same,outcome,[20],inactive
CCOP(=S)(NC(C)C)Oc1ccccc1C(=O)OC(C)C (stereo not drawn),outcome,[1],inactive
same,outcome,[2],inactive
same,outcome,[3],inactive
COP(=O)(O)OC,outcome,[1],inactive
same,outcome,[2],inactive
same,outcome,[3],inactive
CCOP(=S)(OCC)SCn1nnc2ccccc2c1=O,outcome,[1],inactive
same,outcome,[2],inactive
same,outcome,[3],inactive
O=c1ssc(Cl)c1Cl,AC50,[1],5.58 µM (active)
same,AC50,[2],20 µM (active)
same,AC50,[3],7.43 µM (active)
Cc1c([N+](=O)[O-])cc2c(c1[N+](=O)[O-])C(C)(C)CC2(C)C,outcome,[1],inactive
same,AC50,[2],4.01 µM (active)
same,outcome,[3],inactive
CC(O)C(F)(F)C(F)(F)F (stereo not drawn),outcome,[4],inactive
same,outcome,[1],inactive
same,outcome,[2],inactive
same,outcome,[3],inactive
same,outcome,[5],inactive
same,outcome,[6],inactive
same,outcome,[7],inactive
same,outcome,[8],inactive
same,outcome,[9],inactive
same,outcome,[10],inactive
same,outcome,[11],inactive
same,outcome,[12],inactive
same,outcome,[13],inactive
same,outcome,[14],inactive
same,outcome,[15],inactive
same,outcome,[16],inactive
same,outcome,[17],inactive
same,outcome,[18],inactive
same,outcome,[19],inactive
same,outcome,[20],inactive
